Several values for one entry are separate records, joined by “and”; a condition that tells them apart may be missing. Identical values can stand only once. Compounds without any hit were thinned out: in the full panel of roughly 83,000, 20% have a hit.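 Single-dose data. Exposure time 48 hours. Values below 10 considered active.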 Unmarked numbers belong to inactive results. Activity calls are given as the source filed them.
Test system: MDA-MB-468 breast
Assay: NCI-60 one-dose screen, 48 h (100 = growth as untreated, 0 = no growth, -100 = all killed)
Conditions: 10 µM unless noted

Row | Structure (SMILES) | growth
1 | CC(CN=Cc1ccccc1O)N=Cc1ccccc1O (stereo not given) | 115% and 98%
2 | O=c1c2cccc3c(Nc4ccc(F)cc4)ccc(c32)c2nc3ccccc3n12 | -43.8% (active)
3 | O=[N+]([O-])c1cccc(-c2nc(-c3ccc(Cl)cc3Cl)cn2-c2ccccc2)c1 | 22.2%
4 | O[C@H]1[C@H]2c3cc4c(cc3CN3CCC(=C[C@@H]1O)[C@H]23)OCO4 | 20.7%
5 | Nc1c(C(=O)Nc2ccccc2)sc2nc3c(cc12)CN(CCc1ccccc1)CC3 | 107%
6 | CC(C)C[C@@H](NC(=O)[C@@H](Cc1ccccc1)NC(=O)c1cnccn1)B1Oc2ccc(C[C@H](NC(=O)[C@H](Cc3ccc4c(c3)OB([C@@H](CC(C)C)NC(=O)[C@@H](Cc3ccccc3)NC(=O)c3cnccn3)O4)NC(=O)[C@@H](N)CC3CCC4OB([C@@H](CC(C)C)NC(=O)[C@@H](CC5CCCCC5)NC(=O)C5CNCCN5)OC4C3)C(=O)NCCCC[C@@H]3NC(=O)[C@@H](Cc4ccccc4)NC(=O)[C@H](CC(=O)O)NC(=O)CNC(=O)[C@H](CCCNC(=N)N)NC3=O)cc2O1 (stereo not given in full) | -41.5% (active)
7 | COC(=O)c1cc([N+](=O)[O-])cc([N+](=O)[O-])c1Cl | -7.42% (active)
8 | O=C(Cc1cccc(OC(F)(F)F)c1)Nc1ccc(CCCCc2nnc(NC(=O)Cc3ccccn3)s2)nn1 | 52.3%
9 | O=C(S)CNC(=O)c1ccccc1 | 95.7%
10 | [O-]/[N+](=C\C=C\c1ccccc1)c1ccccc1 | 113%
11 | CCOc1ccc2c(c1)c(C)cc(C)[n+]2CC | 9.85% (active)
12 | CC(C)(C)c1ccc(C(=O)Nc2sc3c(c2C#N)CCC(=O)C3)cc1 | 2.73% (active)
13 | Nc1ccc(-c2nnc(SCc3ccc(O)c4ncccc34)o2)cc1 | -20.7% (active)
14 | CCOC(=O)c1c(/C=C/C(=O)O)nc2ccccc2c1/C=C/c1ccccc1 | 7.2% (active)
15 | COc1cc2cc(Oc3ccc(NC(=O)c4ccc(Cl)c(C(F)(F)F)c4)cc3)c(C)nc2cc1OC | 6.44% (active)
16 | O=[N+]([O-])/C(=C\c1ccco1)c1ccccc1Cl | 55.7%
17 | Cc1c[n+](Cc2ccc3ccccc3c2)cn1Cc1ccc2ccccc2c1 | -22.6% (active)
18 | COc1cccc(/C=C2\COc3ccc(O)cc3C2=O)c1 | 66.2%

Row | Structure (SMILES) | growth
19 | CC(=O)C1=C(C)NC(NNC(N)=S)=NC1c1ccccc1 (stereo not given) | 100%
20 | CN(C)CCCn1c2c(c3cc(-c4cccc(S(N)(=O)=O)c4)ccc3c1=O)C(=O)c1ccccc1-2 | 88.5%
21 | COc1cccc(-c2nnc(COc3ccc(-c4nc5ccc(C)cc5[nH]4)cc3OC)o2)c1 | 71%
22 | COC1OC(CO)C(OC)C(O)C1O (stereo not given) | 87.1%
23 | Cc1ccc(/C=C(\C#N)n2nnc3cc(F)c(F)cc32)cc1 | 17.3%
24 | CC(=O)Nc1nc(C)c(C(=O)NNC(=O)Nc2ccccc2)s1 | 61.4%
25 | Cc1cc(O)ccc1C1=NN(c2ccc(S(C)(=O)=O)cc2)C(=O)CC1 | 103%
26 | COC(=O)C(Cc1ccccc1)NC(=O)c1ccc(NC(=O)c2[nH]c(C)c(Cl)c2Cl)c(OC(C)C)c1 (stereo not given) | 96.8%
27 | COc1cc(-c2nc(NC(C)=O)sc2-c2ccnc(NCCNS(=O)(=O)c3ccccc3)n2)ccc1Cl | 20.8%
28 | COc1ccc(-c2nc3sccn3c2-c2ccnc(NCCCNS(=O)(=O)c3ccc(F)cc3)n2)cc1 | 6.78% (active)
29 | Cn1cc(-c2nc(-c3cn(C)c4ncccc34)cs2)c2ccccc21 | -21.1% (active)
30 | CCC(=O)C1C(=O)c2ccccc2C1=O | 115%
31 | COc1ccc(C(=O)c2cc(OC)c(OC)c(OC)c2OC)cc1O | 29.7%
32 | COc1ccc(/C=C/C(=O)c2ccc(NC(=O)CSc3nnc(-c4cc(-c5ccccc5)nc5ccccc45)n3-c3ccccc3)cc2)cc1 | 97.2%
33 | COc1cc2c(c(OC)c1OC)-c1ccc(N=NC(N)=S)c(=O)cc1[C@@H](NC(C)=O)CC2 | -40.8% (active)
34 | C=C(C)[C@@H]1CC[C@]2(C)[C@H](CC=C3[C@@H]4CC(C)(C)CC[C@]4(C(N)=O)CC[C@]32C)[C@@]1(C)CCC#N | 15.1%
35 | C=CCSc1ccc2c(c1)C(N1CCNCC1)=Nc1ccccc1O2 | 27.8% [8.25 µM]

Reference: PubChem BioAssay (NCI)
